Reference: the supplement of paper PMC12350171
Where a name gives a salt, the structure may show the parent alone.

How the values were obtained:
Conditions in all cases: 20 µM
[1] = test system: Salmonella enterica typhimurium; experiment: growth AUC normalised to DMSO control (fraction of control); higher = less growth inhibition, active = hit call of the paper
Procedure, shortened: (§1)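 Hemin and NAD were added to the medium for Haemophilus parainfluenzae. All pathogens, after two anaerobic passages, were inoculated at a starting OD578 of 0.01 into pre-reduced mGAM plates with 20 μM compound and 1% DMSO under breathable seals, and OD578 was read hourly for 24 h in three biological replicates. AUC of each growth curve was obtained with the trapezoidal rule up to the exponential-to-stationary transition and normalised to DMSO controls from the same plate.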

Shigella flexneri = experiment: as above
Procedure, shortened: as §1

Vibrio cholerae = experiment: as above
Procedure, shortened: as §1

[2] = test system: Yersinia pseudotuberculosis; experiment: as above
Procedure, shortened: as §1

P. vulgatus RND KO = experiment: growth AUC normalised to DMSO control (median) (fraction of control); higher = less growth inhibition, active = hit call of the paper
Procedure, shortened: (§2)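 Strains were passaged twice overnight without oxygen, then grown in mGAM in 96-well plates with each approved-drug library compound at 20 μM and 1% DMSO, starting at OD578 0.01. OD578 was read hourly for 24 h inside an anaerobic incubator. Curves were truncated at entry into stationary phase, and the trapezoidal-rule area under the curve was normalised to same-plate vehicle wells. The value is the median across three biological replicates.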

P. vulgatus WT = experiment: as above
Procedure, shortened: as §2

[3] = test system: S. enterica typhimurium WT; experiment: as above
Procedure, shortened: as §2

[4] = test system: S. enterica typhimurium tolC KO; experiment: as above
Procedure, shortened: as §2

Measured: growth AUC normalised to DMSO control
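For growth AUC normalised to DMSO control (median) in this document: active when median AUC fell below 0.1.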

CC1Cc2ccccc2N1NC(=O)c1ccc(Cl)c(S(N)(=O)=O)c1 (stereo not given) [Indapamide]
inactive: [1] 1 | Shigella flexneri 0.985 | Vibrio cholerae 1.01 | [2] 0.992 | P. vulgatus RND KO 0.999 | P. vulgatus WT 1.02 | [3] 1 | [4] 0.988

CCC(C)n1ncn(-c2ccc(N3CCN(c4ccc(OCC5COC(Cn6cncn6)(c6ccc(Cl)cc6Cl)O5)cc4)CC3)cc2)c1=O (stereo not given) [Itraconazole]
inactive: [1] 1.01 | Shigella flexneri 1.03 | Vibrio cholerae 1.04 | [2] 0.998 | P. vulgatus RND KO 1.1 | P. vulgatus WT 1.1 | [3] 1.02 | [4] 1

OCCN1CCN(CCCN2c3ccccc3Sc3ccc(C(F)(F)F)cc32)CC1 [Fluphenazine dihydrochloride]
inactive: [1] 1.01 | Shigella flexneri 0.97 | Vibrio cholerae 1.01 | [2] 1.01 | P. vulgatus RND KO 1 | P. vulgatus WT 1 | [3] 0.993 | [4] 0.918

NC[C@@H]1O[C@H](O[C@H]2[C@@H](O)[C@H](O[C@@H]3[C@@H](O)[C@H](N)C[C@H](N)[C@H]3O[C@H]3O[C@H](CN)[C@@H](O)[C@H](O)[C@H]3N)O[C@@H]2CO)[C@H](N)[C@@H](O)[C@@H]1O [Neomycin sulfate]
inactive: [1] 1.01 | Shigella flexneri 1.04 | Vibrio cholerae 1.05 | [2] 1 | P. vulgatus RND KO 1.02 | P. vulgatus WT 1.01 | [3] 0.999 | [4] 1.03

CCN(CC)CCOc1ccc(C(=C(Cl)c2ccccc2)c2ccccc2)cc1 [(Z,E) Clomiphene citrate]
inactive: [1] 1.02 | Shigella flexneri 1.02 | Vibrio cholerae 1.01 | [2] 1.02 | P. vulgatus RND KO 0.902 | P. vulgatus WT 0.964 | [3] 1.01 | [4] 0.983

Nc1ccc(S(N)(=O)=O)cc1 [Sulfanilamide]
inactive: [1] 1.03 | Shigella flexneri 1.04 | Vibrio cholerae 1.05 | [2] 1.01 | P. vulgatus RND KO 1.03 | P. vulgatus WT 1.06 | [3] 0.993 | [4] 1

Nc1nnc(-c2cccc(Cl)c2Cl)c(N)n1 [Lamotrigine]
inactive: [1] 0.963 | Shigella flexneri 0.933 | Vibrio cholerae 1.03 | [2] 1.01 | P. vulgatus RND KO 0.95 | P. vulgatus WT 0.986 | [3] 0.957 | [4] 0.962

Nc1cc(-c2ccncc2)c[nH]c1=O [Amrinone]
inactive: [1] 1.01 | Shigella flexneri 1.06 | Vibrio cholerae 1.07 | [2] 1 | P. vulgatus RND KO 1.05 | P. vulgatus WT 1.06 | [3] 1 | [4] 1.02

COc1ccc2[nH]c([S+]([O-])Cc3ncc(C)c(OC)c3C)nc2c1 (stereo not given) [Omeprazole]
inactive: [1] 0.958 | Shigella flexneri 0.998 | Vibrio cholerae 1.05 | [2] 1 | P. vulgatus RND KO 1.02 | P. vulgatus WT 1.03 | [3] 1 | [4] 0.952

CC(=O)O[C@H]1C[C@@H]2CC[C@@H]3[C@H](CC[C@@]4(C)[C@H]3C[C@H]([N+]3(C)CCCCC3)[C@@H]4OC(C)=O)[C@@]2(C)C[C@@H]1N1CCCCC1 [Vecuronium bromide]
inactive: [1] 1.01 | Shigella flexneri 0.979 | Vibrio cholerae 1.01 | [2] 1.02 | P. vulgatus RND KO 0.955 | P. vulgatus WT 0.998 | [3] 1 | [4] 1

O=C(O)c1ccccc1C(=O)Nc1ccc(S(=O)(=O)Nc2nccs2)cc1 [Phthalylsulfathiazole]
inactive: [1] 1.01 | Shigella flexneri 1.01 | Vibrio cholerae 1.03 | [2] 0.997 | P. vulgatus RND KO 1.03 | P. vulgatus WT 1.03 | [3] 0.993 | [4] 0.998

C=CC(N)CCC(=O)O (stereo not given) [Vigabatrin hydrochloride]
inactive: [1] 1.02 | Shigella flexneri 1.02 | Vibrio cholerae 1.01 | [2] 0.997 | P. vulgatus RND KO 1.01 | P. vulgatus WT 1.06 | [3] 1.03 | [4] 0.992

Cc1nnc(NS(=O)(=O)c2ccc(N)cc2)s1 [Sulfamethizole]
inactive: [1] 0.985 | Shigella flexneri 0.98 | Vibrio cholerae 0.978 | [2] 1.01 | P. vulgatus RND KO 1 | P. vulgatus WT 1 | [3] 0.978 | [4] 0.984

CC(Oc1c(Cl)cccc1Cl)C1=NCCN1 (stereo not given) [Lofexidine]
inactive: [1] 1.01 | Shigella flexneri 1 | Vibrio cholerae 1.01 | [2] 1.01 | P. vulgatus RND KO 1.02 | P. vulgatus WT 1.03 | [3] 1.02 | [4] 1

CN1CCC(=C2c3ccccc3CCc3sccc32)CC1 [Pizotifen malate]
inactive: [1] 0.992 | Shigella flexneri 0.976 | [2] 0.998 | P. vulgatus RND KO 0.965 | P. vulgatus WT 0.973 | [3] 0.994 | [4] 0.963
active: Vibrio cholerae 0.873

COc1cc(-c2ccc(=O)[nH]n2)ccc1OC(F)F [Zardaverine]
inactive: [1] 0.99 | Shigella flexneri 0.999 | Vibrio cholerae 0.955 | [2] 0.998 | P. vulgatus RND KO 1 | P. vulgatus WT 1.02 | [3] 0.995 | [4] 0.997

CN(C)CCCN1c2ccccc2Sc2ccc(Cl)cc21 [Chlorpromazine hydrochloride]
inactive: [1] 0.996 | Shigella flexneri 0.983 | [2] 0.985 | P. vulgatus RND KO 0.924 | P. vulgatus WT 0.903 | [3] 1 | [4] 0.962
active: Vibrio cholerae 0.877

O=C1CN(/N=C/c2ccc(-c3ccc([N+](=O)[O-])cc3)o2)C(=O)N1 [Dantrolene sodium salt]
inactive: [1] 1.04 | Shigella flexneri 0.97 | Vibrio cholerae 0.948 | [2] 0.986 | P. vulgatus RND KO 1.04 | P. vulgatus WT 1.03 | [3] 1.02 | [4] 0.825

Cc1cccc(N(C)C(=S)Oc2ccc3ccccc3c2)c1 [Tolnaftate]
inactive: [1] 0.953 | Shigella flexneri 1.02 | Vibrio cholerae 0.991 | [2] 0.986 | P. vulgatus RND KO 1 | P. vulgatus WT 1.04 | [3] 1 | [4] 0.981

CCN(CC)CCNC(=O)c1cc(S(C)(=O)=O)ccc1OC [Tiapride hydrochloride]
inactive: [1] 0.985 | Shigella flexneri 0.992 | Vibrio cholerae 1 | [2] 1.01 | P. vulgatus RND KO 0.961 | P. vulgatus WT 0.952 | [3] 0.992 | [4] 0.999

O=C(O)CNC(=O)C(CS)Cc1ccccc1 (stereo not given) [Thiorphan]
inactive: [1] 1.02 | Shigella flexneri 1.05 | Vibrio cholerae 1.08 | [2] 1.01 | P. vulgatus RND KO 0.993 | P. vulgatus WT 1 | [3] 0.997 | [4] 0.995

CCCCC1(COC(=O)CCC(=O)O)C(=O)N(c2ccccc2)N(c2ccccc2)C1=O [Suxibuzone]
inactive: [1] 1 | Shigella flexneri 1 | Vibrio cholerae 0.993 | [2] 1.01 | P. vulgatus RND KO 1.02 | P. vulgatus WT 1.03 | [3] 1.01 | [4] 0.985

CCCCc1nc(Cl)c(CO)n1Cc1ccc(-c2ccccc2-c2nnn[nH]2)cc1 [Losartan]
inactive: [1] 1.03 | Shigella flexneri 1.03 | Vibrio cholerae 1.04 | [2] 1.02 | P. vulgatus RND KO 0.974 | P. vulgatus WT 0.977 | [3] 1 | [4] 0.995

CN1C(C(=O)Nc2ccccn2)=C(O)c2ccccc2S1(=O)=O [Piroxicam]
inactive: [1] 0.973 | Shigella flexneri 0.995 | Vibrio cholerae 0.892 | [2] 1.01 | P. vulgatus RND KO 1.01 | P. vulgatus WT 1.04 | [3] 1.01 | [4] 0.977

N[C@@H](Cc1cc(I)c(Oc2cc(I)c(O)c(I)c2)c(I)c1)C(=O)O [(L) Thyroxine]
inactive: [1] 1.01 | Shigella flexneri 1.02 | Vibrio cholerae 1.03 | [2] 1.02 | P. vulgatus RND KO 0.994 | P. vulgatus WT 1.06 | [3] 1.02 | [4] 0.983

O=C(COc1ccc(Cl)cc1)N1CCN(Cc2ccc3c(c2)OCO3)CC1 [Fipexide hydrochloride]
inactive: [1] 0.987 | Shigella flexneri 0.971 | Vibrio cholerae 0.875 | [2] 0.992 | P. vulgatus RND KO 1 | P. vulgatus WT 0.966 | [3] 0.995 | [4] 0.942

NNC(=O)c1ccncc1 [Isoniazid]
inactive: [1] 1.02 | Shigella flexneri 1.04 | Vibrio cholerae 1.05 | [2] 0.942 | P. vulgatus RND KO 1.04 | P. vulgatus WT 1.07 | [3] 1.01 | [4] 0.989

Nc1ccc(/N=N/c2ccccc2)c(N)n1 [Phenazopyridine hydrochloride]
inactive: [1] 0.969 | Shigella flexneri 0.922 | Vibrio cholerae 0.927 | [2] 0.958 | P. vulgatus RND KO 1.03 | P. vulgatus WT 1.03 | [3] 0.989 | [4] 0.988

Cc1c(NC(=O)c2cccnc2)c(=O)n(-c2ccccc2)n1C [Nifenazone]
inactive: [1] 0.976 | Shigella flexneri 1 | Vibrio cholerae 1.01 | [2] 1.01 | P. vulgatus RND KO 0.997 | P. vulgatus WT 1 | [3] 1.01 | [4] 0.996

Cc1cc2c(cc1S(N)(=O)=O)S(=O)(=O)CCC2 [Meticrane]
inactive: [1] 1.01 | Shigella flexneri 0.996 | Vibrio cholerae 1.01 | [2] 1.01 | P. vulgatus RND KO 1.03 | P. vulgatus WT 1.01 | [3] 1.02 | [4] 1.01
